A selection: hits, their analogues and other compounds. The true share with any hit is near 1.5%.
miR-122 sensor: inhibitors of miR-122 in Huh7 cells | 340,000 tested, 0.3% active | activation (reporter increase), % at 12.5 µM | Huh7 miR-122 Renilla luciferase sensor, 48 h; neutral wells = 0, positive control = 100;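 active means mean replicate activation score at least 90 and every replicate individually at or above 90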;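 further: higher luciferase means less miR-122 activity so hits act as miR-122 inhibitors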
RAD52 anneal inh: RAD52 (human) annealing inhibition | inhibition, % at 18.7 µM | recombinant RAD52 DNA annealing, FRET fluorescence | 360,000 tested, 0.46% active;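 active means every replicate showing at least 50% inhibition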
CendR NRP1 mod: alters CendR peptide binding to human NRP-1. O14786. inhibition, % at 25 µM. FAM-RPARPAR peptide binding to NRP-1, fluorescence polarization. 360,000 tested, 0.85% active;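 active means inhibition or corrected inhibition above about 18%, plus a signal ratio from 0.5 to 1.5, limit read from the data, passing the limit was not always enough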
Target sequence (O14786 whole entry, looked up): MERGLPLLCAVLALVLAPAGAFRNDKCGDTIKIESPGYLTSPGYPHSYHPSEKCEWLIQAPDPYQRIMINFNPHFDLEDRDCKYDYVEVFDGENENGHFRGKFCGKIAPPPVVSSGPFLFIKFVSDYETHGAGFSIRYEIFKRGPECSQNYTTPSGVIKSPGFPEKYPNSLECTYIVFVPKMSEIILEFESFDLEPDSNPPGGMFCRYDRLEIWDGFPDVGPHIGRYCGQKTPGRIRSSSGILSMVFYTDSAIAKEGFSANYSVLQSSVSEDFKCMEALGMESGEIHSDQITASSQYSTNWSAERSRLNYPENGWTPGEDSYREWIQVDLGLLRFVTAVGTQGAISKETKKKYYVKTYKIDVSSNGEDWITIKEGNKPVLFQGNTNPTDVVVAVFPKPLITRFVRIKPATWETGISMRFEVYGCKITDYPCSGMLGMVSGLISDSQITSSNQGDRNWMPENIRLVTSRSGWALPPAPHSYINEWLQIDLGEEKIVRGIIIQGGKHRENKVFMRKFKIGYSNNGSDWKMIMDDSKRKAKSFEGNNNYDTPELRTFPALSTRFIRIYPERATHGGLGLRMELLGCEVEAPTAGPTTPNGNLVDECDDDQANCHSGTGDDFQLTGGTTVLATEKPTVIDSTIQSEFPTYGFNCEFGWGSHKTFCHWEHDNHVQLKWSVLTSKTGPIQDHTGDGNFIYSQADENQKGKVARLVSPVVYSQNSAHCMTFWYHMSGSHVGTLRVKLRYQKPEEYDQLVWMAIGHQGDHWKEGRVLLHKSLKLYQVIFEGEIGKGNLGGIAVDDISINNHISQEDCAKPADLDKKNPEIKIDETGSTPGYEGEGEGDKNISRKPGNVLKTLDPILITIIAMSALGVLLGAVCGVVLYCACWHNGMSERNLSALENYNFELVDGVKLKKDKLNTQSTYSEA
RAD54 inh: blocks human RAD54 Holliday junction branch migration; Q92698; FAM/BHQ fluorescence; inhibition, % at 10.4 µM; 360,000 tested, 0.14% active; AID 602329;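 active means mean normalized replicate activity at least 40 and at least half of replicates scoring 40 or more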;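 further: 0% = median of neutral control wells and 100% = median of positive control wells; inhibitors cause a drop in the FAM fluorescence signal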
FID counter: counter-screen for HCV NS3 helicase inhibitors: DNA intercalator displacement | 290,000 tested, 0.17% active | inhibition, % at 7.9 µM | DNA fluorescent intercalator displacement, fluorescence | AID 1845; in the data active means inhibition above about 37%;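 further: 0% = vehicle and 100% = reference compound; higher means more ethidium bromide displaced from hairpin DNA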
N-glyco inh: N-linked glycosylation inhibition. 360,000 tested, 0.23% active. D54 ERlucT glycosylation luciferase reporter, 24 h; percent of 100 nM tunicamycin response. reporter increase, % at 12.5 µM;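 active means mean luciferase reporter signal, scaled so untreated is 0 and the glycosylation-blocking control 100, at or above a set limit in every replicate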;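 further: luciferase carries N-glycosylation sites so blocking glycosylation raises the light; 0% = median of neutral control wells and 100% = median of 100 nM tunicamycin wells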
The depositor's hits bear a star; . = not tested or not shown; ! = a repeat was not active; [ ] = dose if it differs, or a comment.

SMILES	miR-122 sensor	RAD52 anneal inh	CendR NRP1 mod	RAD54 inh	FID counter	N-glyco inh
C[C@@H]1CN([C@H](C)CO)C(=O)c2cc(NC(=O)Nc3ccccc3)ccc2O[C@@H](C)CCCCO[C@H]1CN(C)C(=O)Nc1ccc(C(F)(F)F)cc1	.	4	.	.	.	.
C[C@@H]1CN([C@H](C)CO)C(=O)c2cc(NS(=O)(=O)c3cn(C)cn3)ccc2O[C@@H](C)CCCCO[C@@H]1CN(C)C(=O)C1CCCCC1	6[16.7 µM]	18	.	2	.	.
CO[C@H]1CN(C)C(=O)c2ccc(NC(=O)Nc3cccc(Cl)c3)cc2OC[C@H](C)NC[C@@H]1C	9[16.7 µM]	34	.	10	.	.
c1ccc(COc2ccc(OCCCCN3CCCCC3)cc2)cc1	-1	.	13	3	44*	-2
Cc1ccc(-c2noc(-c3ccccc3C(=O)N3CCCC3)n2)cc1	6	.	4	0	-26	-3
S=C(NCc1ccncc1)Nc1cc(Cl)cc(Cl)c1	103*	-152	-3	-3	-1	2
C[C@@H]1CN([C@H](C)CO)C(=O)c2cc(NS(=O)(=O)c3cn(C)cn3)ccc2O[C@@H](C)CCCCO[C@@H]1CN(C)Cc1ccncc1	3[16.7 µM]	-2	.	4	.	.
O=C(NCc1ccc(Cl)cc1)C1CCC(=O)N(C2CC2)C1 (configuration not stated)	-3	-7	20*	5	-8	0
CO[C@@H]1CN(C)C(=O)c2ccc(NS(=O)(=O)c3ccc(C)cc3)cc2OC[C@H](C)N(C(=O)NC(C)C)C[C@@H]1C	1[16.7 µM]	.	.	.	.	.
O=C(NNS(=O)(=O)c1ccccc1[N+](=O)[O-])c1cc2ccccc2cc1O	-6	-9	23*	-5	-6	1
C(C#CCCCCCCCCC[n+]1ccccc1)#CCCCCCCCCC[n+]1ccccc1	-15	.	-3	10	43*	13
Cc1nn(-c2ccccc2)c(Cl)c1/C=N/Nc1nc2ccccc2[nH]1	.	-10	-2	.	-5	66*
Cc1ccc(S(=O)(=O)N2CC[C@@H]3[C@@H](CO)Nc4ccc(-c5ccccc5F)cc4[C@@H]32)cc1	154*[16.7 µM]	-7	.	2	.	.
Cc1noc(C)c1S(=O)(=O)Nc1ccc2c(c1)C(=O)N([C@@H](C)CO)C[C@H](C)[C@@H](CN(C)S(=O)(=O)c1ccccc1)OCCCC[C@H](C)O2	8[16.7 µM]	-48	.	0	.	.
C[C@@H]1CCCCO[C@H](CN(C)C(=O)c2ccccc2)[C@@H](C)CN([C@H](C)CO)C(=O)c2cc(NC(=O)Nc3ccc(F)cc3)ccc2O1	-1[16.7 µM]	-4	.	4	.	.
COc1ccccc1NS(=O)(=O)c1cc(NC(=S)NCCN2CCOCC2)ccc1N1CCOCC1	217*	-4	-2	.	2	-1
O=c1c2c(nc3nc(SCc4ccccc4)[nH]n13)CCC2	112*	.	-10	-11	-3	0
COc1ccccc1NS(=O)(=O)c1cc(NC(=O)Nc2ccccc2)ccc1N1CCCCC1	289*	2	-6	17	-2	-11
Cc1cc(F)ccc1S(=O)(=O)Nc1ccccc1C(=O)NCc1ccccn1	.	-4	0	.	-21	1
Cc1ccccc1-c1ccc([C@H]2[C@H]3CN(CC4CCOCC4)CCCCN3[C@H]2CO)cc1	-16[16.7 µM]	36	.	-3	.	.
Cc1ccc(/C=N/Nc2nc3ccccc3[nH]2)s1	2	.	29*	7	2	3
C[C@@H]1CCCCO[C@H](CN(C)Cc2ccc(Cl)c(Cl)c2)[C@@H](C)CN([C@@H](C)CO)C(=O)c2cc(NC(=O)C3CCCCC3)ccc2O1	-7[16.7 µM]	-14	.	2	.	.
COc1ccccc1NC(=O)N1CCCCN2[C@H](CO)[C@H](c3ccc(-c4ccc(C)cc4)cc3)[C@@H]2C1	-8[16.7 µM]	-10	.	3	.	.
COc1cccc(-c2ccc3c(c2)[C@H]2[C@H](CCN2C(=O)Nc2ccccc2OC)[C@H](CO)N3C)c1	-11[16.7 µM]	51*	.	10	.	.
C/C=C/c1ccc2c(c1)[C@@H]1[C@@H](CCN1S(=O)(=O)c1cccc(F)c1)[C@H](CO)N2	.	7	.	.	.	.
SMILES	miR-122 sensor	RAD52 anneal inh	CendR NRP1 mod	RAD54 inh	FID counter	N-glyco inh
COc1ccc(CN(C)C[C@H]2Oc3c(NC(=O)NC4CCCCC4)cccc3C(=O)N([C@H](C)CO)C[C@@H]2C)cc1	255*[16.7 µM]	9	.	-2	.	.
C(=Cc1cnc2ccccc2n1)c1ccc2c(c1)OCO2	-7	-26	16	-13	.	-20
C[C@H]1CN([C@@H](C)CO)C(=O)c2cc(NS(C)(=O)=O)ccc2O[C@@H]1CN(C)S(=O)(=O)c1ccc(F)cc1	-21[16.7 µM]	-4	.	1	.	.
CC(=O)NS(=O)(=O)c1ccc(NC(=S)Nc2ccccc2)cc1	-4	-23	7	4	-3	1
O=C(O)CSc1nnc(-c2ccc(Cl)cc2Cl)n1-c1ccc(Cl)cc1	1	-11	26*	7	-34	3
Cc1ccc(NS(=O)(=O)c2cc(C(=O)NCCSC3CCCCC3)ccc2C)cc1	122*	.	3	1	-14	-6
Cc1ccccc1OCc1n(CC(=O)OC2CC(C)CCC2C(C)C)c2ccccc2[n+]1C (configuration not stated)	.	43	4	.	38*!	-6
COc1ccc(-c2ccc3c(c2)[C@@H]2[C@@H](CCN2C(=O)C2CCC2)[C@H](CO)N3C)cc1	.	29	.	.	.	.
C[C@H](CO)N1C[C@H](C)[C@@H](CN(C)Cc2ccc(C(=O)Nc3ccccc3N)cc2)Oc2ccc(NC(=O)Cc3cn(C)c4ccccc34)cc2CC1=O	20[16.7 µM]	61*	.	4	.	.
C[C@H]1CCCCO[C@H](CN(C)C(=O)Nc2cccc3ccccc23)[C@@H](C)CN([C@@H](C)CO)C(=O)c2cc(N(C)C)ccc2O1	1[16.7 µM]	7	.	-5	.	.
CCn1c(C)nc2cc(S(N)(=O)=O)ccc21	.	-22	3	.	10	2
CCCNC(=O)[C@@H]1[C@@H](CO)[C@@H]2Cn3c(ccc(-c4ccccc4)c3=O)[C@H]1N2C(=O)CC	.	1	.	.	.	.
O=C(c1ccco1)N1CCN(C23CC4CC(CC(C4)C2)C3)CC1	.	-46	11	7	-2	4
CO[C@H]1CN(C)C(=O)c2ccc(NC(=O)c3cc(C)on3)cc2OC[C@@H](C)N(C)C[C@@H]1C	.	-2	.	3	.	.
COc1ccc(S(=O)(=O)NC[C@H]2CC[C@H]3[C@H](CN3Cc3cc(F)ccc3F)O2)cc1	.	66*	.	.	.	.
Cc1ccccc1-n1ncc2c1CC(C)(C)CC2NC(=O)CSc1ccncc1 (configuration not stated)	-4	-21	-1	-5	-25	-2
Cc1noc(C)c1COc1cccc(C(=O)Nc2ccccc2N2CCOCC2)c1	.	-11	9	.	-22	1
CC(=O)Nc1cncc(-c2ccccc2C(C)=O)n1	-4	-25	8	-6	.	0
COc1ccc(CN(C)C[C@@H]2Oc3ccc(NC(=O)Nc4ccc(OC)cc4)cc3C(=O)N([C@@H](C)CO)C[C@H]2C)cc1	2[16.7 µM]	16	.	62*	.	.
CCOc1ccc(N2C(=O)CC(N3CCN(c4ccc(Cl)cc4)CC3)C2=O)cc1 (configuration not stated)	-8	-14	22*	2	-17	1
COc1ccccc1N(CC(=O)NCCSCc1ccccc1)S(=O)(=O)c1ccc(C)cc1	.	-9	19*	-3	-40	-9
